Growth data for 14 compounds are collected here from PubChem BioAssay (NCI).

This is part of a sample that, as a whole, favours compounds with a hit. Of some 83,000 tested, about 20% had one in any assay.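 48-hour exposure, single concentration, 96-well plates; percent growth endpoint where 0 means no net growth. Active: below 10.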 A number with no mark means an inactive call. The source made the active and inactive calls.

Some test systems named below: NCI-H23 lung; NCI-H226 lung; HOP-62 NSCLC; NCI-H460 lung; HOP-92 NSCLC; NCI-H522 lung; A549/ATCC NSCLC; 786-0 renal; COLO 205 colon.
Assay in all cases: NCI-60 one-dose screen, 48 h (100 = growth as untreated, 0 = no growth, -100 = all killed)
Common to all, as to conditions: 10 µM unless noted

For the compound `Cn1c(=O)c2[nH]c(N/N=C/c3ccccc3Br)nc2n(C)c1=O`, the growth in the experiment with NCI-H23 lung is 107%; with NCI-H226 lung, 110%; with HOP-62 NSCLC, 112%; with NCI-H460 lung, 110%; with HOP-92 NSCLC, 104%; in the experiment on NCI-H522 lung, 89.7%. Also, the values for the growth in the experiment on A549/ATCC NSCLC, in the experiment on 786-0 renal and in the experiment with COLO 205 colon were 101%, 96.9% and 137%, respectively.

Regarding `O=C(CN1C(=O)CCC1=O)Nc1ncc(Cc2ccc(F)cc2)s1`, the growth in the experiment on NCI-H23 lung is 98.6%; in the experiment with NCI-H226 lung it was 95.9%; with HOP-62 NSCLC, 105%; with NCI-H460 lung it was 106%; in the experiment on HOP-92 NSCLC it was 99.9%; with NCI-H522 lung, 99%. For the same compound, the growth in the experiment with A549/ATCC NSCLC was 108%; with 786-0 renal, 101%; with COLO 205 colon it was 113%.

Turning to `Nc1ncnc2c1N=C(c1ccc3c(c1)OCO3)CC(c1ccc([N+](=O)[O-])cc1)N2` (centres undefined), the growth was 74.7% with NCI-H23 lung; 83% with NCI-H226 lung; 66.9% in the experiment with HOP-62 NSCLC; 96.2% in the experiment on NCI-H460 lung; 41.9% in the experiment on HOP-92 NSCLC; 95.3% in the experiment on NCI-H522 lung. For the same compound, the growth with A549/ATCC NSCLC was 58.7%; in the experiment on 786-0 renal, 51.8%; in the experiment with COLO 205 colon, 97.6%.

Turning to `O=C(NCCCCNC(=O)OCc1ccc2c(Cl)cc(Cl)c(O)c2n1)OCc1ccc2c(Cl)cc(Cl)c(O)c2n1`, the growth in the experiment on NCI-H23 lung was 24.6%; in the experiment with NCI-H226 lung, 8.33% (active); with HOP-62 NSCLC it was 9.48% (active); with NCI-H460 lung, 2.78% (active); with HOP-92 NSCLC, 48.5%; with NCI-H522 lung, -2.86% (active). The growth in the experiment with A549/ATCC NSCLC was 14.8%; with 786-0 renal, 70.7%.

Take `N#CC1=C(N)Oc2c(sc3c(Br)cccc23)C1c1ccc(F)cc1` (centres undefined): the growth in the experiment on NCI-H23 lung was 31.1%; in the experiment on NCI-H226 lung, 36.6%; in the experiment on HOP-62 NSCLC, 26.3%; in the experiment on NCI-H460 lung it was 9.57% (active); with HOP-92 NSCLC it was 41%; in the experiment with NCI-H522 lung, -6.79% (active). Besides, the growth was 24.1% in the experiment on A549/ATCC NSCLC, 12.2% in the experiment with 786-0 renal and -35.7% (active) with COLO 205 colon.

As to `COC1=CC(c2ccc[nH]2)=N/C1=C\c1[nH]c(C)c(C(=O)OCc2ccccc2)c1C`, the growth in the experiment on NCI-H23 lung was -15.7% (active); in the experiment with NCI-H226 lung it was -25.2% (active); with HOP-62 NSCLC, -43.2% (active); in the experiment with NCI-H460 lung, -11.8% (active); with HOP-92 NSCLC, -26.3% (active); with NCI-H522 lung it was -59.6% (active). The growth is -26.8% (active) in the experiment on A549/ATCC NSCLC, -49.2% (active) in the experiment with 786-0 renal and -82% (active) with COLO 205 colon.

Consider `CSc1nc2sc3c(c2c(=O)n1-c1ccc([N+](=O)[O-])cc1)CCCCC3`, for which the growth is 90.8% in the experiment with NCI-H23 lung; 94% in the experiment on NCI-H226 lung; 73.4% in the experiment on HOP-62 NSCLC; 74.7% with NCI-H460 lung; 94.6% in the experiment with HOP-92 NSCLC; 81% in the experiment on NCI-H522 lung. The growth is 81.1% in the experiment on A549/ATCC NSCLC, 95.7% in the experiment on 786-0 renal and 99% in the experiment with COLO 205 colon.

For `COc1ccc2nc(NC(=O)CSc3nnc4n3S(=O)(=O)c3ccccc3N4C)sc2c1`, the growth was 94.9% with NCI-H23 lung; 103% in the experiment with NCI-H226 lung; 97.9% in the experiment on HOP-62 NSCLC; 112% with NCI-H460 lung; 90.5% in the experiment on HOP-92 NSCLC; 70.9% in the experiment with NCI-H522 lung. Also, the growth in the experiment on A549/ATCC NSCLC was 77.9%; with 786-0 renal, 103%; in the experiment on COLO 205 colon, 138%.

With `OCCCC1CCN(C(Cc2ccccc2)c2ccccc2)CC1` (centres undefined), the growth in the experiment with NCI-H23 lung is 102%; in the experiment on NCI-H226 lung, 102%; in the experiment on HOP-62 NSCLC it was 87.2%; with NCI-H460 lung, 106%; with HOP-92 NSCLC, 80.6%; in the experiment with NCI-H522 lung it was 43.9%. For the same compound, the growth with A549/ATCC NSCLC is 73.3%; with 786-0 renal, 82.5%; in the experiment with COLO 205 colon, 79.9%.

On to `Nc1c(C(=O)Nc2ccccc2Cl)sc2nc3c(cc12)C(O)CCC3` (centres undefined), for which the growth with NCI-H23 lung is 44.2%; in the experiment with NCI-H226 lung, 52.8%; in the experiment with HOP-62 NSCLC, 41.8%; with NCI-H460 lung, 24.5%; in the experiment with HOP-92 NSCLC, 46.4%; with NCI-H522 lung, -33.7% (active). Further, the growth is 25.4% with A549/ATCC NSCLC, 48.1% with 786-0 renal and 4.09% (active) in the experiment with COLO 205 colon.

Consider `CCOC(=O)c1ccc2[nH]c(O)c(C(=Nc3ccc(N(C)C(=O)CN4CCN(C)CC4)cc3)c3ccccc3)c2c1`, for which the growth in the experiment on NCI-H23 lung is -59.3% (active); in the experiment on NCI-H226 lung, 15.5%; in the experiment on HOP-62 NSCLC, -5.97% (active); in the experiment on NCI-H460 lung it was -27.1% (active); in the experiment on NCI-H522 lung, -48.8% (active); in the experiment with A549/ATCC NSCLC, -20.5% (active). Further, the growth is -95% (active) with 786-0 renal and -56.3% (active) in the experiment with COLO 205 colon.

As for `C#CCOc1cccc(Nc2ncnc3ccc(NC(=O)CCl)cc23)c1`, the growth was -66.8% (active) in the experiment on NCI-H23 lung; 21% in the experiment with NCI-H226 lung; -35.4% (active) with HOP-62 NSCLC; -19.9% (active) in the experiment on NCI-H460 lung; -76.5% (active) in the experiment on HOP-92 NSCLC; -76.3% (active) in the experiment with NCI-H522 lung. Besides, the growth in the experiment with A549/ATCC NSCLC was -38.6% (active); in the experiment on 786-0 renal it was -81.9% (active); in the experiment on COLO 205 colon, -64.6% (active).

Consider `COc1cc(-n2cc(-c3cc(O)c(C/C=C(\C)CCC=C(C)C)c(O)c3)nn2)cc2c1O[C@]1(C)CC[C@@H](O)C(C)(C)[C@H]1C2`, for which the growth in the experiment on NCI-H23 lung is 26.2%; in the experiment on NCI-H226 lung, 52.7%; in the experiment with HOP-62 NSCLC, -15.1% (active); with NCI-H460 lung, 10.4%; in the experiment with HOP-92 NSCLC it was -6.06% (active); with NCI-H522 lung, -26.6% (active). The growth in the experiment on A549/ATCC NSCLC was 10.3%; in the experiment with 786-0 renal, 6.92% (active); in the experiment with COLO 205 colon, 12.5%.

For `COc1cc(NC(C)CCCNC(C)C)c2ncccc2c1OC` (centres undefined), the growth in the experiment on NCI-H23 lung is 89.5%; in the experiment on NCI-H226 lung, 95%; in the experiment on HOP-62 NSCLC it was 98.3%; in the experiment on NCI-H460 lung, 98.6%; with HOP-92 NSCLC, 74.6%; in the experiment with NCI-H522 lung, 69.6%. The values for the growth in the experiment with A549/ATCC NSCLC, in the experiment on 786-0 renal and in the experiment with COLO 205 colon were 102%, 86.8% and 90.6%, respectively.
